Here are results for 1 compound from PubChem BioAssay (NCATS).

Structures are written as SMILES. Where “and” joins values, the source holds several entries; their conditions need not be identical. Equal values may be shown once. Results filed as inconclusive are left out. Calls of active or inactive are those of the source. Unless noted, the call rests on the fitted dose curve; in most records, active means well fitted curve in the direction sought with a large enough effect; inconclusive means small, poorly fitted or top-dose-only effect, or another doubt; inactive means no such curve, though single readings can be large; an effect the other way counts as inactive or inconclusive.

For experiment [1], the target named is Peroxisome proliferator-activated receptor gamma (Homo sapiens) (UniProt P37231). The experiment in a line: qHTS assay for small molecule agonists of peroxisome proliferator-activated receptor gamma signaling (AID 588536; active means well fitted curve in the direction sought with a large enough effect in the signal ratio, with a control signal flat, not every such curve was filed as active; the % refers to the signal ratio;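 further: 0% = DMSO basal wells and 100% = rosiglitazone at 2 µM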). Put shortly:
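Ratiometric blue/green fluorescence (405 nm excitation; 460 and 530 nm emission) from CCF4-loaded HEK293 reporter cells serves as signal. Exposure to test compounds lasts 16 h at 37 C in medium containing 1% charcoal/dextran-treated serum.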
On the technique in general: qHTS replaces the single test concentration by a dilution series.

Experiment [2] addresses Vitamin D3 receptor (Homo sapiens) (UniProt P11473). The experiment is described as follows: qHTS assay for small molecule antagonists of vitamin D receptor signaling (AID 588541; calls by dose curve;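 further: receptor activated by calcitriol during compound treatment; series mostly up to about 77 µM; on the % scale 0 is the no-effect control and ±100 the full control effect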). Put shortly:
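VDR-UAS-bla HEK293T cells (2000/well, 2% charcoal-stripped FBS) were treated with titrated compounds plus 1-alpha,25-dihydroxyvitamin D3 (50 nM or 3 nM final) for 16 h at 37 C. CCF4 beta-lactamase fluorescence was read; Hill fits gave IC50.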

For experiment [3] the target is unchanged. The experiment is described as follows: qHTS assay for small molecule agonists of vitamin D receptor signaling (AID 588543; calls by dose curve;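 further: 0% = DMSO basal and 100% = reference agonist control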). Put shortly: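 qHTS in agonist mode: compound titrations stimulate a VDR-driven β-lactamase reporter in HEK293T cells over 16 h at 37 °C. Response normalized to 50 nM 1α,25-dihydroxyvitamin D3 = 100%, DMSO = 0%; Hill fitting gives EC50 and maximal response.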

Experiment [4] is described as follows: qHTS assay for small molecule agonists of retinoid X receptor alpha signaling (AID 588544; calls by dose curve;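 on activation: 0% = DMSO basal wells and 100% = reference agonist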). Particulars: HEK293T RXRa-UAS-bla, beta-lactamase reporter, 18 h; 530 nm emission.
The target in experiment [5] is Retinoic acid receptor RXR-alpha (Homo sapiens) (UniProt P19793). The experiment is described as above.
Chain of Retinoic acid receptor RXR-alpha (Homo sapiens) (P19793 whole entry, looked up): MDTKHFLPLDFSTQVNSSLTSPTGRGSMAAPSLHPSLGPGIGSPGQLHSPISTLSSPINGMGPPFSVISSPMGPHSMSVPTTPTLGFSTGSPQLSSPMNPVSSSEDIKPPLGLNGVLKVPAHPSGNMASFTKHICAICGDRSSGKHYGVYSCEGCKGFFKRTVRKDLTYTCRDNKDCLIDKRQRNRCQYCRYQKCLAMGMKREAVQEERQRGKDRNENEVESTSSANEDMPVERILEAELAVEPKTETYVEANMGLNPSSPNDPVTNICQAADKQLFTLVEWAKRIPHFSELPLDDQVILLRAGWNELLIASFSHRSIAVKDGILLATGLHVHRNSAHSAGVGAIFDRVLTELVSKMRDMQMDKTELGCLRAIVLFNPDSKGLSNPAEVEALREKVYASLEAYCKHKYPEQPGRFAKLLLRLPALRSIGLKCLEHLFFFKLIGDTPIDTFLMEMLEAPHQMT
For experiment [6], the target named is Thyroid hormone receptor beta (Homo sapiens) (UniProt P10828). The experiment in a line: qHTS assay for small molecule agonists of thyroid hormone receptor beta signaling (AID 588545; calls by dose curve). Put shortly: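 Cells (2500/well) were seeded, incubated 4 hrs at 37 C, dosed with a compound series, incubated 18 hrs, loaded with CCF4 dye for 2 hrs at RT, then read for fluorescence. Data were scaled between DMSO (0%) and 10 nM T3 (100%).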
Chain of Thyroid hormone receptor beta (Homo sapiens) (P10828 whole entry, looked up): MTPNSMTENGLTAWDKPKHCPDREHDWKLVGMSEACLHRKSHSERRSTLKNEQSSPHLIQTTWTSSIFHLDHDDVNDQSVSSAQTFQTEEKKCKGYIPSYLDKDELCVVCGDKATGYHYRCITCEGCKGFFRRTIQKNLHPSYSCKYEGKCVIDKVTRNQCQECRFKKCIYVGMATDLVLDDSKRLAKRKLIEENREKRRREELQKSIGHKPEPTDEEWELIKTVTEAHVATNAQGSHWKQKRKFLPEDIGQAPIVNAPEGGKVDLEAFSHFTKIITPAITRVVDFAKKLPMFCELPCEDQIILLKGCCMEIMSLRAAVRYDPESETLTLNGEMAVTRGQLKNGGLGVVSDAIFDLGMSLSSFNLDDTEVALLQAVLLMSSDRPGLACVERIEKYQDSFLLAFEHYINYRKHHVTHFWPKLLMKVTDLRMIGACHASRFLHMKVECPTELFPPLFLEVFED

The nature of experiment [7]: qHTS assay for small molecule antagonists of retinoid X receptor alpha signaling (AID 588546).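 Further: cells stimulated with 9-cis-retinoic acid as agonist; on the % scale 0 is the no-effect control and ±100 the full control effect.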 The conditions noted are these: HEK293T RXRa-UAS-bla, beta-lactamase ratio, antagonist mode; measured here: W530 green channel, cytotoxicity proxy. Put shortly: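 Beta-lactamase reporter inhibition, read as CCF4 fluorescence ratio (ex 405, em 460/530 nm) after 2 h at RT. HEK293T UAS-bla cells, 2500/well, were stimulated with 9-cis-RA at 500 or 100 nM final alongside test compound for 18 h at 37 C.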

Experiment [8] has as its target Thyroid hormone receptor beta (Homo sapiens) (UniProt P10828). The experiment is described as follows: qHTS assay for small molecule antagonists of thyroid hormone receptor beta signaling (AID 588547; active means well fitted inhibition curve with a large enough effect in the signal ratio, with a control signal flat, not every such curve was filed as active; the % refers to the signal ratio;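 further: cells stimulated with 0.4 nM T3 agonist during compound exposure; series mostly up to about 77 µM; on the % scale 0 is the no-effect control and ±100 the full control effect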). Particulars: TR-UAS-bla HEK293, beta-lactamase ratio, antagonist mode, 18 h. Put shortly: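 TR-UAS-bla GripTite HEK293 cells in 2% charcoal/dextran FBS medium were preincubated 4 h at 37 C, given compound (0.59 nM to 92 uM) plus 0.4 nM T3 (final) for 18 h, then CCF4 for 2 h at RT; Hill fit gave IC50.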

Experiment [9] has as its target Voltage-gated inwardly rectifying potassium channel KCNH2 (Homo sapiens) (UniProt Q12809). The experiment in a line: qHTS Assay for Small Molecule Inhibitors of the Human hERG Channel Activity (AID 588834).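 Further: top concentration of the series differs between compounds; on the % scale 0 is the no-effect control and ±100 the full control effect; lower thallium flux fluorescence means stronger hERG block; nearly all actives have a fitted effect of over 50% in size.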 Put shortly:
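Measured: FluxOR fluorescence after thallium stimulation in U2OS cells transduced with hERG by baculovirus. Compounds pre-incubated around 10 min; medium Opti-MEM with 2% FCS. AC50 from Hill equation.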

Experiment [10] in a line: qHTS assay for small molecule agonists of the antioxidant response element (ARE) signaling pathway (AID 651741; active means well fitted activation curve with a large enough effect in the signal ratio; the % refers to the signal ratio; further: % of control where 0% means no effect). Put shortly: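 Compounds in DMSO are pinned onto HepG2 ARE-bla cells (2,000/well) that were preincubated 5 h; plates stay 16 h at 37 C, then beta-lactamase activity is detected with LiveBLAzer B/G substrate by fluorescence.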
The nature of experiment [11]: qHTS assay for small molecule activators of the p53 signaling pathway (AID 651743; active means well fitted activation curve with a large enough effect in the signal ratio, not every such curve was filed as active; the % refers to the signal ratio; further: series mostly up to about 92 µM; % of control where 0% means no effect). The conditions noted are these: HCT-116 p53RE-bla, beta-lactamase FRET ratio, 16 h; activation: stronger effect = higher value. Put shortly: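 Cell-based beta-lactamase reporter (p53 response elements, HCT-116 background). After a 5-hour preincubation, cells received compound for 16 hours at 37 C; substrate development ran 2 hours at room temperature.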

Experiment [12] is described as follows: qHTS assay for small molecule activators of the nuclear factor-kappa B (NF-kB) signaling pathway (AID 651749; active means well fitted activation curve with a large enough effect in the signal ratio; the % refers to the signal ratio; further: series mostly up to about 77 µM; % of control where 0% means no effect). The conditions noted are these: NF-kB-bla ME-180 cells, beta-lactamase FRET ratio, 16 h; activation: stronger effect = higher value. Put shortly:
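Screening used 2,000 ME-180 reporter cells per well exposed to pinned compound (23 nL) or DMSO; after 16 hr at 37C, beta-lactamase expression under NF-kB control was assessed through FRET.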

The nature of experiment [13]: qHTS assay for small molecule disruptors of the mitochondrial membrane potential - 5 hr assay (AID 651755; calls by dose curve; further: on the % scale 0 is the no-effect control and ±100 the full control effect; nearly all actives have a fitted effect of over 40% in size). Put shortly: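 HepG2 cells, attached overnight at 37C, were exposed to compound or DMSO for 5 hr at 37C, 5% CO2. Mito-MPS dye was then added for 30 min, and fluorescence read at 490/535 nm (monomers) and 540/590 nm (aggregates).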
Experiment [14] deals with Tumor necrosis factor (Homo sapiens) (UniProt P01375). The experiment in a line: qHTS assay to identify small molecules that stimulate Tumor Necrosis Factor-alpha (TNF-alpha) secretion (AID 651757; active means well fitted curve in the direction sought with a large enough effect in the signal ratio; the % refers to the signal ratio; further: 0% is about no effect). Put shortly: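 THP-1 cells (3000/well) exposed to compounds 17 hrs at 37 C. Secreted TNF-alpha detected by HTRF with cryptate- and XL665-labeled anti-TNF-alpha antibodies after 3 hr at room temperature.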
Chain of Tumor necrosis factor (Homo sapiens) (P01375 whole entry, looked up): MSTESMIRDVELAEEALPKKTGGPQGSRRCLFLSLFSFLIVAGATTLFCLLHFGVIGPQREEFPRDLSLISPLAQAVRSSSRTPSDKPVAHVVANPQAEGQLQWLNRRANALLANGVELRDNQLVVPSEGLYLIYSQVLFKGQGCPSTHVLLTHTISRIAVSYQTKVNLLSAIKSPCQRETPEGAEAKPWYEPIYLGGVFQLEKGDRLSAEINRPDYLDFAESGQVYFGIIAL

The nature of experiment [15]: qHTS assay for environmental chemicals that activate the Aryl hydrocarbon Receptor (AhR) signaling pathway (AID 651777). Further: % of control where 0% means no effect; nearly all actives have a fitted effect of over 15% in size. The conditions noted are these: 1A2-DRE human hepatoma cells, luciferase, 24 h; activation: stronger effect = higher value. Put shortly: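 Quantitative HTS in stably transfected human liver-derived cells whose luciferase gene sits downstream of the CYP1A2 promoter and dioxin response element. After 24 hr exposure at 37 C, One-Glo luminescence was measured.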

Experiment [16] has as its target Peroxisome proliferator-activated receptor alpha (Homo sapiens) (UniProt Q07869). The experiment is described as follows: qHTS assay for small molecule agonists of the peroxisome proliferator-activated receptor alpha (PPARalpha) signaling pathway (AID 651778). Further: % of control where 0% means no effect. The conditions noted are these: PathHunter PPARalpha complementation, chemiluminescence, 6 h; stronger effect = higher value. Put shortly: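 Cells plated at 2,000/well and held overnight at 37 C, 5% CO2, then compound added by pin tool for 6 hr; after PathHunter detection reagent and 60 min at room temperature, chemiluminescence from enzyme complementation was read.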

The target of experiment [17] is Nuclear receptor ROR-gamma (Homo sapiens) (UniProt P51449). The experiment is described as follows: qHTS assay for small molecule antagonists of the retinoid-related orphan receptor gamma (ROR-gamma) signaling pathway (AID 651802).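 Further: luciferase reporter luminescence driven by ROR response element; series mostly up to about 92 µM; on the % scale 0 is the no-effect control and ±100 the full control effect; nearly all actives have a fitted effect of over 60% in size.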 Put shortly:
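CHO cells with TET-inducible ROR-gamma and RORE-luciferase reporter, dosed then doxycycline-induced. After 16 h at 37C, One-Glo luminescence read; decreased signal indicates antagonism.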

The nature of experiment [18]: qHTS assay for small molecule agonists of the antioxidant response element (ARE) signaling pathway measured by Nrf2-dependant transcriptional activity (AID 720636; active means well fitted curve in the direction sought with a large enough effect in the repeat runs; an effect the other way counts as inactive or inconclusive; further: % of control where 0% means no effect). Put shortly:
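Quantitative HTS format in HepG2 cells stably expressing an ARE-luciferase reporter; 16 hr compound treatment at 37 C, luciferase signal detected with ONE-Glo.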

Experiment [19] in a line: qHTS assay for small molecule antagonists of the retinoid-related orphan receptor gamma (ROR-gamma) signaling pathway - cell viability counter screen (AID 720652; active means well fitted curve in the direction sought with a large enough effect in the repeat runs; an effect the other way counts as inactive or inconclusive;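 further: series mostly up to about 92 µM; compound exposure lasted 16 hr before ATP read; on the % scale 0 is the no-effect control and ±100 the full control effect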). Put shortly: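 CHO cells carrying TET-inducible ROR and RORE-luciferase reporter, plated 5 hr, then dosed with compound plus doxycycline. After 16 hr at 37 C, viability read as intracellular ATP by CellTiter-Glo luminescence.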

Experiment [20] in a line: qHTS assay for cell viability of HEK293 cells (AID 743288). Further: on the % scale 0 is the no-effect control and ±100 the full control effect; nearly all actives have a fitted effect of over 50% in size. The conditions noted are these: ATP luminescence (CellTiter-Glo), 18 h; max response: stronger effect = lower value. Put shortly: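 The Tox21 protocol used parental HEK293 cells treated for 18 h at 37 C with compounds delivered by pintool; ATP-coupled luminescence after 30 min at room temperature gave viability.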
Experiment [21] in a line: qHTS assay for cell viability of the p53RE-bla HCT-116 cell line (AID 743292). Further: on the % scale 0 is the no-effect control and ±100 the full control effect; nearly all actives have a fitted effect of over 55% in size. Put shortly:
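Viability of compound-treated p53RE-bla HCT-116 cells is taken from ATP-dependent luciferase luminescence. Treatment lasts 16 h at 37 C after a 5 h settling period; detection follows 30 min at room temperature.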

Experiment [22] deals with Nuclear receptor subfamily 1 group I member 2 (Rattus norvegicus) (UniProt Q9R1A7). The experiment in a line: qHTS assay for small molecule activators of the rat pregnane X receptor (rPXR) signaling pathway (AID 651751; call rule not given here; further: 0% is about no effect). The conditions noted are these: rPXR reporter cells, luciferase (One-Glo), 24 h.
Chain of Nuclear receptor subfamily 1 group I member 2 (Rattus norvegicus) (Q9R1A7 whole entry, looked up): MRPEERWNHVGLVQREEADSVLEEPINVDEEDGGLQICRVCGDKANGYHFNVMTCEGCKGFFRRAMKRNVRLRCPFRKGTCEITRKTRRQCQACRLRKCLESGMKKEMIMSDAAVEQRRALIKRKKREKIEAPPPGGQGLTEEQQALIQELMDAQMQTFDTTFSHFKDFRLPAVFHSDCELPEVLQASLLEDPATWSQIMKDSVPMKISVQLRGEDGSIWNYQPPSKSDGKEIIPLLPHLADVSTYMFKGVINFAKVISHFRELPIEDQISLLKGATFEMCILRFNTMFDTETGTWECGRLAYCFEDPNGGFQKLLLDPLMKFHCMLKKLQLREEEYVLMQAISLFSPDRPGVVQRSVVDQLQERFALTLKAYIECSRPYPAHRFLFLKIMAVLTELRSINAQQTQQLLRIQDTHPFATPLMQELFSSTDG
Experiment [23] in a line: qHTS assay for small molecule activators of the human pregnane X receptor (PXR) signaling pathway (AID 720659; call rule not given here; further: 0% is about no effect).

Chain of Vitamin D3 receptor (Homo sapiens) (P11473 whole entry, looked up): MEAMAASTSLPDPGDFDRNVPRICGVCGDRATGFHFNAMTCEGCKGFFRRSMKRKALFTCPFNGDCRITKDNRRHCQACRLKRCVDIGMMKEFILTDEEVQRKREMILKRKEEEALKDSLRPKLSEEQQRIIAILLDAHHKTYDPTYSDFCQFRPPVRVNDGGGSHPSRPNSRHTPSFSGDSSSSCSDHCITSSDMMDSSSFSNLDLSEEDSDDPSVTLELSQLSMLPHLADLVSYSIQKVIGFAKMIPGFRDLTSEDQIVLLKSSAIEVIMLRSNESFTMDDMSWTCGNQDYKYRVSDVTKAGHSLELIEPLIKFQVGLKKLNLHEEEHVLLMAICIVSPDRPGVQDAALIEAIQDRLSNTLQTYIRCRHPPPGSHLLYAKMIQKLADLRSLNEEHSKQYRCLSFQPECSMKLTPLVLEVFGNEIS
Chain of Peroxisome proliferator-activated receptor alpha (Homo sapiens) (Q07869 whole entry, looked up): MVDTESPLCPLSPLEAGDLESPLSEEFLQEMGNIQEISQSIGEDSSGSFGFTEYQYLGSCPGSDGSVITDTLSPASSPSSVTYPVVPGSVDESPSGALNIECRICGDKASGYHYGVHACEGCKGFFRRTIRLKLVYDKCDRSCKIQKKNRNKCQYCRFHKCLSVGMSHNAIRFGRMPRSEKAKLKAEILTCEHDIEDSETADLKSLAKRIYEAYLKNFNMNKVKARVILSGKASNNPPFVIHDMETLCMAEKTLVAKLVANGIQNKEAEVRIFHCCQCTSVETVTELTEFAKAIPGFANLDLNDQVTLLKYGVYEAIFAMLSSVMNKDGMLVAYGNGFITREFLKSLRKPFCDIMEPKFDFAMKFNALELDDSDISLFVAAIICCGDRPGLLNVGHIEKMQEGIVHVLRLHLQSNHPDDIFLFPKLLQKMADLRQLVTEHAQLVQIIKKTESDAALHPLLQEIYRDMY
Chain of Peroxisome proliferator-activated receptor gamma (Homo sapiens) (P37231 whole entry, looked up): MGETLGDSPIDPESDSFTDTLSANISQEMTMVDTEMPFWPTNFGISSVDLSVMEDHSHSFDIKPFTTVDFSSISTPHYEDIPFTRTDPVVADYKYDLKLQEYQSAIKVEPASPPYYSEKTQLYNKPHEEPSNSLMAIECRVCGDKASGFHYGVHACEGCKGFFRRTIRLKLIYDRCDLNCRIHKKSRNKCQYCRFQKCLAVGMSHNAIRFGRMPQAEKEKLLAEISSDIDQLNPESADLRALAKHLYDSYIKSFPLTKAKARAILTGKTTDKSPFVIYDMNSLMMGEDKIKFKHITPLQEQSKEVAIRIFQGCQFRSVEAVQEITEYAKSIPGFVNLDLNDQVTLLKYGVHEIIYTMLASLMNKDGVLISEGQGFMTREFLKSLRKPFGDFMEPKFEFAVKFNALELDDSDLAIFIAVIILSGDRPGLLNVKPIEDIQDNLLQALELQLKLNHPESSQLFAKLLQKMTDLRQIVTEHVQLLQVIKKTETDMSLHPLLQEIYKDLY
Chain of Nuclear receptor ROR-gamma (Homo sapiens) (P51449 whole entry, looked up): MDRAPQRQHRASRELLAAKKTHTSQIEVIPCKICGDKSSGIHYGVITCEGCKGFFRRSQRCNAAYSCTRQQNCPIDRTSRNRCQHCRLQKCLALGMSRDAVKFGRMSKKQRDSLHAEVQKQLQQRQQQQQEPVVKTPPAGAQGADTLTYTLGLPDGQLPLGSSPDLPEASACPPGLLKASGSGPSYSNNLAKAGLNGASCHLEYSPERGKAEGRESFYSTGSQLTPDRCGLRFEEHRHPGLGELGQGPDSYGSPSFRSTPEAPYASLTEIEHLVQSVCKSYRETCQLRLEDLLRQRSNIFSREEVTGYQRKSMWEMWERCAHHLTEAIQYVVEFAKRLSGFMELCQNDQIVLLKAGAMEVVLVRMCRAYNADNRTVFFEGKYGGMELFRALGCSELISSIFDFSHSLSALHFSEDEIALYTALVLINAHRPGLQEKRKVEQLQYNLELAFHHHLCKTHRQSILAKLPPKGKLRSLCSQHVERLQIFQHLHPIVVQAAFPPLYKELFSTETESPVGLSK
Chain of Voltage-gated inwardly rectifying potassium channel KCNH2 (Homo sapiens) (Q12809 whole entry, looked up): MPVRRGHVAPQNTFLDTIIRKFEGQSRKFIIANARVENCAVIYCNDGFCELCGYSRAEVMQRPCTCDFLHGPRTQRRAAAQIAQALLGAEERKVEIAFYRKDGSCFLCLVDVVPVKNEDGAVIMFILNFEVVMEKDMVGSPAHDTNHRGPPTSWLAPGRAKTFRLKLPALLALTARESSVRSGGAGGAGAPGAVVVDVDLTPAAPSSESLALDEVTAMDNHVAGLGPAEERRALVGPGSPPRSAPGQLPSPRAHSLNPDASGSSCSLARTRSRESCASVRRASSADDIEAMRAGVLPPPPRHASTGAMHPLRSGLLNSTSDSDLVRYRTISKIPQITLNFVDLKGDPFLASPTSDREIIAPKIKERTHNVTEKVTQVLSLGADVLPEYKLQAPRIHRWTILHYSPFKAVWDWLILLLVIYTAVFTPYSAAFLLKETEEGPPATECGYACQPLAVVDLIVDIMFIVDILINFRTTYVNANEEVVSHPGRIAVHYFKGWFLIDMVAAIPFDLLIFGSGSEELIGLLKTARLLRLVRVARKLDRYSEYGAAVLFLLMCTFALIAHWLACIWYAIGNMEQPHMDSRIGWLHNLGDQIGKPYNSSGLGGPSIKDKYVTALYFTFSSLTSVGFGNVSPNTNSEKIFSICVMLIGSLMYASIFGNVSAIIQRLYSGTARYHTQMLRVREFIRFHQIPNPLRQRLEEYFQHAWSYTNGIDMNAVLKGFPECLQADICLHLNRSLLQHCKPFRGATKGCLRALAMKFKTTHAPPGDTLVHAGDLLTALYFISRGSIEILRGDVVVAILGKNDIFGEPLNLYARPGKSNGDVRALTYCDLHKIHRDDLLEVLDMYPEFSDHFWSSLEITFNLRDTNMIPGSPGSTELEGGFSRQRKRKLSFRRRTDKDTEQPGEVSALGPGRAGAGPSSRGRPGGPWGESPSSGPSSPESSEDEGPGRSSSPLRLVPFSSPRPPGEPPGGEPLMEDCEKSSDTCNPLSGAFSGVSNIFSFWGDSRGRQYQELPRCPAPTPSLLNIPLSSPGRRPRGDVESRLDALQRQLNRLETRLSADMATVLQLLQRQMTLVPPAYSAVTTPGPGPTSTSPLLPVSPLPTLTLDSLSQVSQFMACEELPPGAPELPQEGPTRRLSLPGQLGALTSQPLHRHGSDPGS

In the case of `BrCCBr`, the compound was classed as inactive in experiment [1], in experiment [2], in experiment [3], in [6], in experiment [14] and in experiment [18]. For the same compound, in experiment [23], the compound was classed as inactive. The max response was -0.875% and -18.5% in [4]; -10.6% and -9.29% in [7]; -2.04% (inactive) and -4.02% (inactive) in experiment [16]; 2.15% (inactive) and 1.92% (inactive) in [20]; 2.8% (inactive) and -1.13% (inactive) in experiment [22]. Besides, the Potency entry in experiment [5], in experiment [9], in [10], in experiment [13], in experiment [17] and in experiment [19] was “inactive” throughout. Moreover, the Potency entry in experiment [21] is “inactive”. In experiment [8], the activity change % (negative = inhibition) was -9.28% (inactive). For the same compound, the activation in experiment [11] was -3.11% (inactive) and 0.969% (inactive); in [12], -0.199% (inactive) and 0.87% (inactive); in experiment [15] it was -1.12% (inactive) and 0.568% (inactive).
